Screening data from PubChem.
Hits are enriched below; roughly 1.3% of the tested compounds scored in any of these assays.
Fam108B counter = blocks mouse Fam108B hydrolase in RBBP9 counter-screen; AID 1947; inhibition, % at 9.51 µM; recombinant Fam108B, FP-Rh probe fluorescence polarization; 300,000 tested, 0.33% active;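 active means inhibition above the screen mean inhibition plus 3 SD, computed separately per campaign, cut at about 18% in these data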;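 further: inhibitors lower polarization as less probe binds the enzyme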
LYPLA2 inh = LYPLA2 (human) inhibition in PME1 counter-screen; inhibition, % at 5.9 µM; 320,000 tested, 0.38% active; AID 2177; recombinant LYPLA2, FP-Rh probe fluorescence polarization;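 active means inhibition above the screen-wide mean plus 3 SD, limit set per campaign, cut at about 26% in these data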;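 further: 0% = LYPLA2 with DMSO and 100% = wells lacking LYPLA2 enzyme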
PME-1 primary = blocks human protein phosphatase methylesterase 1; Q9Y570; recombinant PME-1, FP-Rh probe fluorescence polarization; inhibition, % at 5.9 µM; 320,000 tested, 0.53% active; AID 2130;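 active means inhibition above the campaign mean of all compounds plus 3 SD, cut at about 26% in these data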;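 further: competitive labeling of PME-1 active site by serine hydrolase directed probe; 0% = PME-1 with DMSO and 100% = wells lacking PME-1 enzyme; inhibitors block probe labeling so polarization falls and inhibition rises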
PREPL inhibitor = inhibits the human prolyl oligopeptidase-like enzyme; 320,000 tested, 0.68% active; inhibition, % at 5.96 µM; recombinant PREPL, fluorescence polarization activity-based probe; in the data active means inhibition above about 43%;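 further: 0% = enzyme with DMSO and 100% = wells lacking enzyme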
Target sequence (Q4J6C6 whole entry, looked up): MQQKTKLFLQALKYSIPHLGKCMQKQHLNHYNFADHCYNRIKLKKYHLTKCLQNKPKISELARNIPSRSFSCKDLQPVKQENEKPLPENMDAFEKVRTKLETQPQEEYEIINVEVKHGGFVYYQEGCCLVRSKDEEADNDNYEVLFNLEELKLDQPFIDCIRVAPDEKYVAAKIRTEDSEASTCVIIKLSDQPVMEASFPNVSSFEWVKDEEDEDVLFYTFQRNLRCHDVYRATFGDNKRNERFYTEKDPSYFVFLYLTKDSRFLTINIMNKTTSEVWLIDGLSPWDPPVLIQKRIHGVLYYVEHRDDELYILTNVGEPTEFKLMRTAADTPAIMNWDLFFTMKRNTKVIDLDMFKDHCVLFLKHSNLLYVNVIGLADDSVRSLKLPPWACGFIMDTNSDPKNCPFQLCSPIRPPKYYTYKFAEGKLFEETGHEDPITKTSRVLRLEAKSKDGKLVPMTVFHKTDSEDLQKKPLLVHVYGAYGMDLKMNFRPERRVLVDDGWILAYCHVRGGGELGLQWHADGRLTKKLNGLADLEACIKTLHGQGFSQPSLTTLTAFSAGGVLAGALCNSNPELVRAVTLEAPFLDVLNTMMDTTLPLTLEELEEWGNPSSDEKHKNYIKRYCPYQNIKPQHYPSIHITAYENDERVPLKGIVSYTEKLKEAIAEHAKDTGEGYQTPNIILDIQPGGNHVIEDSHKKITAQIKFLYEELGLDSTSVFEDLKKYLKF
LYPLA1 counter = counter-screen for PME1 inhibitors: inhibitors of human LYPLA1; recombinant LYPLA1, FP-Rh probe fluorescence polarization; inhibition, % at 5.9 µM; 320,000 tested, 0.16% active; O75608;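 active means inhibition above the mean of all tested compounds plus 3 SD, set per campaign, cut at about 14% in these data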;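 further: inhibitors block serine hydrolase probe labeling of LYPLA1 so polarization falls; 0% = enzyme with DMSO and 100% = wells lacking LYPLA1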
Fam108b inh conf = confirmation of mouse Fam108b serine hydrolase inhibitors | recombinant Fam108b, FP-Rh probe fluorescence polarization | AID 1978 | shares compounds with Fam108B counter | inhibition, % at 9.51 µM | 930 tested, 44% active;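 active means inhibition above a limit from the primary screen, the mean over all compounds plus 3 SD, cut at about 19% in these data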;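 further: 0% = median of active Fam108b wells and 100% = catalytically dead S170A mutant; inhibitors free the probe so polarization falls as inhibition rises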
Fam108b inh = mouse ABHD17B inhibition; 260 tested, 44% active; recombinant Fam108b, gel-based ABPP, fluorophosphonate probe; shares compounds with Fam108B counter; inhibition, % at 20 µM; in the data active means inhibition above about 40%
Numbers without * were called inactive; x = no result given.

SMILES	Fam108B counter	LYPLA2 inh	PME-1 primary	PREPL inhibitor	LYPLA1 counter	Fam108b inh conf	others
O=C1OC[C@@H]2CCCN2C(=O)[C@H](CC(=O)N(CCO)Cc2ccccc2)C/C=C\CC[C@H]1Cc1ccc(F)cc1	x	x	x	35	x	x
Cc1ccc(C(=O)NC(NCc2ccco2)C(Cl)(Cl)Cl)cc1 (stereo not drawn)	-3	2	-1	6	1	x
Cc1cc(Cl)cc(C)c1OCC(=O)NC1CCCCCC1	x	x	x	12	x	x
Brc1ccc(C2=Nc3cccc4cccc(c34)N2)o1	19*	-1	3	17	-4	12
Cc1cc(C)nc(SCc2ccc(C(=O)N/N=C/c3cccc(O)c3O)cc2)n1	50*	17	26*	19	-11	82*
COc1cccc(/C=N/Nc2nc(Nc3ccc([N+](=O)[O-])cc3)nc(N3CCCC3)n2)c1O	25*	-23	5	29	-14	31*
CCN(C(=O)COC(=O)CCn1c(C)csc1=O)c1c(N)n(Cc2ccccc2)c(=O)[nH]c1=O	x	4	1	5	0	x
O=C(CSc1nnc(Cc2csc(Nc3cccc(Cl)c3)n2)o1)N1CCc2ccccc21	19*	-9	7	19	-12	-13
COc1ccc(/C=N/NC(=O)C(=O)/C=C2\NC3(CCCC3)Cc3ccccc32)cc1	-15	-16	-10	3	-14	x
CCCC(=O)N1CCCC(c2nc(-c3cccc(OC)c3)no2)C1 (stereo not drawn)	-1	2	7	8	0	x
Cc1ccc(C)c(Nc2c([N+](=O)[O-])cc(C(=O)N3CC(=O)Nc4ccccc43)cc2[N+](=O)[O-])c1	-2	6	7	-106	1	x
O=C(NCCO)c1ccc2nc(-c3ccco3)c(-c3ccco3)nc2c1	14	1	0	17	1	x
Cc1ccc(C(C)C)c(OCc2ccc(C(=O)N/N=C/c3ccc(O)cc3O)cc2)c1	28*	2	35*	13	-20	9
Cc1ccc(N2C(=O)N(CC(=O)Nc3c(C)cc(C)cc3Cl)C(=O)C2C)cc1 (stereo not drawn)	-2	-3	-3	-13	3	x
N#Cc1nc(COc2ccccc2)oc1NCCN1CCOCC1	2	-10	-4	6	-5	x
CCC(=O)NC(c1ccccc1Cl)c1c(O)ccc2ccccc12 (stereo not drawn)	18*	10	47*	17	3	1
COc1cc(OC)cc(C(=O)NCC(=O)OCC(=O)N2CC(C)CC(C)C2)c1 (stereo not drawn)	2	-5	3	-3	-2	x
O=[N+]([O-])c1cccc(N/N=C/c2cccc3ccccc23)c1	26*	17	25	36	-2	23*
Cc1ccc(F)c(CNC(=O)C2CCC(=O)N(Cc3ccccn3)C2)c1F (stereo not drawn)	4	1	-2	15	0	x
COc1ccc(NC(=S)NNc2ccc([N+](=O)[O-])cc2S(=O)(=O)Nc2ccc(C)cc2C)cc1	32*	-4	22	5	-10	11
CC(C)(C)c1ccc(S(=O)(=O)N(CCCN2CCOCC2)Cc2cccs2)cc1	-3	-3	-1	-14	1	x
Cn1cc([N+](=O)[O-])c(C(=O)N2CCCCCC2)n1	5	-3	5	-1	1	x
CCc1cc(C(=O)O)c(NC(=O)/C=C/c2ccc(OC)c(OC)c2)s1	32*	6	10	9	-3	4
CC(=O)Nc1ccc(N=Cc2c(O)c(C(=O)Nc3ccccc3)cc3ccccc23)cc1	22*	0	3	5	0	14
O=C(NNc1c2ccccc2nc2ccccc12)c1ccc(O)cc1O	25*	-11	78*	41	-11	12
SMILES	Fam108B counter	LYPLA2 inh	PME-1 primary	PREPL inhibitor	LYPLA1 counter	Fam108b inh conf	others
C/C(=C\C(=O)c1cccnc1)Nc1ccc(O)cc1	48*	9	-16	81*	2	-3
O=C(NN1C(=O)/C(=C\c2ccc(O)c([N+](=O)[O-])c2)SC1=S)c1ccccc1Cl	25*	-3	3	5	-3	20*
Cc1ccc(NS(=O)(=O)c2cc([N+](=O)[O-])ccc2NNC(=S)Nc2cc(C)ccc2C)c(C)c1	27*	4	23	13	-13	-16
Cc1ccc(C)c(S(=O)(=O)Nc2cc(SCC(=O)O)c(O)c3ccccc23)c1	29*	35*	28*	23	4	-10
COc1ccc(Cl)cc1NC(=O)Cn1nnc(C(=O)NCc2ccc3c(c2)OCO3)c1N	-5	-13	-8	-9	-6	x
O=S(=O)(c1cc(F)ccc1F)N1CCN(C2CCCCC2)CC1	-6	3	4	0	-2	x
Cc1ccc(NS(=O)(=O)c2cc([N+](=O)[O-])ccc2NNC(=S)Nc2cccc(Cl)c2)c(C)c1	30*	7	25	10	-14	18
CCC(CO)Oc1cc(NC(=O)c2cccc(Cl)c2)c2ncn(C(C)C)c2c1 (stereo not drawn)	x	0	-2	15	-1	x
O=C(N/N=C/c1ccc([N+](=O)[O-])cc1)c1ccc(COc2ccccc2-c2ccccc2)cc1	26*	-11	-11	6	-11	3
O=C(O)c1cc(O)c2c(c1)[C@@H]([C@H]1c3cc(C(=O)O)cc(O)c3C(=O)c3c(O[C@@H]4O[C@H](CO)[C@@H](O)[C@H](O)[C@H]4O)cccc31)c1cccc(OC3O[C@H](CO)[C@@H](O)[C@H](O)[C@H]3O)c1C2=O (stereo partly drawn)	99*	90*	74*	106*	28*	116*
O=C(COC(=O)C1CCC(N2C(=O)C3C4CCC(C4)C3C2=O)CC1)c1ccc(F)cc1 (stereo not drawn)	-3	9	-3	1	-1	x
CC(=O)c1ccccc1NC(=O)COC(=O)CSCC(=O)Nc1cc(C)on1	0	2	1	-1	3	x
CCOC(=O)c1c(-c2ccccc2)oc2ccc(OCC(O)CNCCN(C)C)cc12 (stereo not drawn)	-5	-8	-4	-11	-1	x
O=C(CCCCCCCCN1C(=O)c2ccccc2C1=O)N1CCOCC1	-1	3	-4	6	-1	x
Cc1cccc(C(=O)Oc2ccccc2/C=N/Nc2ccc([N+](=O)[O-])cc2)c1	25*	3	21	6	-8	1
O=[N+]([O-])c1ccc(N/N=C/c2cccc(O)c2O)cc1	19*	-7	33*	25	-11	93*
NC(=O)[C@@H]1CCNc2c(I)cc([N+](=O)[O-])cc2C(=O)N[C@@H](CCC(=O)O)C(=O)N[C@@H](CO)C(=O)N1	-1	4	0	-3	0	x
Cc1cc(C)nc(SCc2ccc(C(=O)NN=Cc3cccc(O)c3O)cc2)n1	x	x	x	x	x	x	Fam108b inh=90*
CN(C)c1ccc(NC(=O)Nc2csc3ccccc23)cc1	19*	-7	19	20	-16	27*
O=C(COC(=O)c1ccccc1C(=O)OCC(=O)NCCc1c[nH]c2ccccc12)NCCc1c[nH]c2ccccc12	19*	-7	9	29	-7	11
